BRCT inh green: qHTS Assay for Inhibitors of BRCT-Phosphoprotein Interaction (Green Fluorophore); AID 875, 2007; BRCA1 BRCT-phosphopeptide binding, green fluorescence polarization; Breast cancer type 1 susceptibility protein (Homo sapiens), P38398; Potency, µM (highest dose often 76.9 µM), actives largely listed as inhibitors; 75,000 compounds, 0.05% hits
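Compounds were incubated for 12 min at room temperature with a complex of 100 nM fluorescein-tagged pBACH1 decapeptide and 250 nM His-tagged BRCT protein. Buffer was phosphate pH 7.3 with EDTA, DTT and Tween 20. Disruption of binding lowers the polarization signal.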
TsaE inh: qHTS Assay for Inhibitors of YjeE | 71,000 compounds, 0.05% hits | Potency, µM | purified YjeE enzyme, qHTS inhibition assay | AID 605, 2007 | tRNA threonylcarbamoyladenosine biosynthesis protein TsaE (Escherichia coli (strain …
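Purified YjeE (10 uM) with BODIPY Texas Red-labeled ADP probe (2 uM); compounds pin-transferred, 15 min at room temperature. Binding inhibition read as decreased fluorescence polarization; ADP titration as control.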
BRCT inh red: qHTS Assay for Inhibitors of BRCT-Phosphoprotein Interaction (Red Fluorophore). Potency, µM (top dose mostly 76.9 µM), usual class: inhibitors. 75,000 compounds, 0.03% hits. AID 892, 2007. Breast cancer type 1 susceptibility protein (Homo sapiens), P38398. BRCT-phosphopeptide binding, red fluorescence polarization
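Rhodamine-labelled pBACH1 10-mer (100 nM) bound to BRCT domain (100 nM) at pH 7.3; compounds incubated 12 min room temperature, polarization read. Free peptide defines full inhibition; unlabelled decapeptide titrated as control.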
HEK293 cAMP ctrl: qHTS Assay for Agonists of the Thyroid Stimulating Hormone Receptor: Activators of Intracellular cAMP Concentrations in Parental HEK 293; Potency, µM (doses to about 57.1 µM), hits mostly activators; 73,000 compounds, 2.5% hits; parental HEK293 CNG cAMP sensor, membrane potential fluorescence; note: nearly all actives have a fitted effect of over 55% in size
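Parental HEK 293 cells stably expressing a cAMP-gated CNG channel were loaded with membrane potential dye containing 100 uM RO 20-1724 for 60 min. Compound added for 30 min; depolarization read as fluorescence intensity at 590 nm.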
DNA Pol III inh: qHTS Assay for Inhibitors of DNA Polymerase III Holoenzyme System; AID 603, 2007; 71,000 compounds, 0.25% hits; Potency, µM (series often up to 57.1 µM); reconstituted DNA polymerase III holoenzyme replication, biochemical
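Reconstituted *E. coli* holoenzyme (0.35 nM Pol III, 1 nM beta, 154 nM SSB, 2 nM primase) was preincubated with compound for 15 min at RT. Synthesis on 1.4 nM ssM13Gori ran 35 min, then was stopped with PicoGreen/EDTA and read as dsDNA fluorescence.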
TSHR agonist: qHTS Assay for Agonists of the Thyroid Stimulating Hormone Receptor; AID 926, 2007; Potency, µM (titrated, usually from 57.1 µM), usual class: activators; 73,000 compounds, 0.48% hits; Thyrotropin receptor (Homo sapiens), P16473; HEK293-CNG-TSHR cells (CNG channel as cAMP sensor), membrane potential dye, cAMP; active = well fitted activation curve with a large enough effect in the main read-out, with a control signal flat, not every such curve was filed as active; inconclusive = small, poorly fitted or top-dose-only effect, or a change in a side signal; inactive = no such curve, though single readings can be large or run the other way; reference of the percent scale not stated here;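 note: the control signal comes from parental cells without the receptor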
Target sequence (P16473 whole entry, looked up): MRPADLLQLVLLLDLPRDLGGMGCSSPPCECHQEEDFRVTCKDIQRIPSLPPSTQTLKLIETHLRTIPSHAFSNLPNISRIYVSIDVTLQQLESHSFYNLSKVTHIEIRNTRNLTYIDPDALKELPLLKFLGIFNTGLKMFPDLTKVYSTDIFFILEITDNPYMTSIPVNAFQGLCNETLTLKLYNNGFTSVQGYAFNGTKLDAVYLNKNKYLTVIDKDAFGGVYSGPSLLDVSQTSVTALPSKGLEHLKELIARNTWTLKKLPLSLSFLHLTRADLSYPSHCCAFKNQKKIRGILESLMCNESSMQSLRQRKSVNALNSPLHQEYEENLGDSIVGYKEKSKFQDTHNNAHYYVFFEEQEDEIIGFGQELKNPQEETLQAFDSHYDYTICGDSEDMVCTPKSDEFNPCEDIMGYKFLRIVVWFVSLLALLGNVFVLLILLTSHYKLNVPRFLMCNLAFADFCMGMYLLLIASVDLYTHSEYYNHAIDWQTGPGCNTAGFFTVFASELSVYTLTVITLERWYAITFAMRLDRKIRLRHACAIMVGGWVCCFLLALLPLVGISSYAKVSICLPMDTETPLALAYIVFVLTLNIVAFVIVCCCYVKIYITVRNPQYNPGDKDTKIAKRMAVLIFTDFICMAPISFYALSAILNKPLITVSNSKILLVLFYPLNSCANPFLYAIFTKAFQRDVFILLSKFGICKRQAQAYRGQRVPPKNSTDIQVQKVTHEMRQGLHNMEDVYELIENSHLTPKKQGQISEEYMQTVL
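cAMP rise detected as CNG-channel membrane depolarization by fluorescent dye (emission 590 nm), 30 min after compound, following 60 min dye loading containing 100 uM RO 20-1724 at room temperature. Cells: TSHR/CNG HEK 293, with parental CNG HEK 293 as control.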
Hits are given with their value; ! = a repeat was not active; [ ] = dose if it differs, or a comment. Most compounds without a hit are left out; they make up all but 3.2% or so of the library. Unless noted, calls come from the whole dose curve; as a rule, active = well fitted curve in the direction sought with a large enough effect; inconclusive = small, poorly fitted or top-dose-only effect, or another doubt; inactive = no such curve, though single readings can be large; an effect the other way counts as inactive or inconclusive.

O=C(c1ccncc1)N1CCC2(CCN(Cc3nccs3)CC2)CC1 was read as BRCT inh green inactive, TsaE inh inactive, BRCT inh red inactive, HEK293 cAMP ctrl inactive, DNA Pol III inh inactive and TSHR agonist inactive.
For CCc1nnc(NC(=O)CSc2nnc(-c3ccccc3O)n2-c2ccc(C)cc2C)s1 the results were BRCT inh green inactive, TsaE inh inactive, BRCT inh red inactive, HEK293 cAMP ctrl 20µM, DNA Pol III inh inactive and TSHR agonist inconclusive.
Screening Cc1cc(CN2CCCCC2)c(O)c(CN2CCCCC2)c1 returned BRCT inh green inactive[15.4 µM], TsaE inh inactive, BRCT inh red inactive[15.4 µM], HEK293 cAMP ctrl inactive[11.4 µM], DNA Pol III inh inactive[11.4 µM] and TSHR agonist inactive[11.4 µM].
Screening CC(C)CCn1c(SCc2ccc(Cl)cc2)nc2c1c(=O)[nH]c(=O)n2C returned BRCT inh green inactive, TsaE inh inactive, BRCT inh red inactive, HEK293 cAMP ctrl 10µM, DNA Pol III inh inactive and TSHR agonist inconclusive.
Screening CN(C)c1ccc(-c2nc(NCCc3cnc[nH]3)c3ccccc3n2)cc1 returned BRCT inh green inactive, TsaE inh inactive, BRCT inh red inactive, HEK293 cAMP ctrl inactive, DNA Pol III inh inactive and TSHR agonist inconclusive.
Screening O[C@@H]1[C@@H](OCc2ccccc2)OC[C@H](O)[C@@H]1O returned BRCT inh green inactive[15.4 µM], TsaE inh inactive, BRCT inh red inactive[15.4 µM], HEK293 cAMP ctrl inactive[11.4 µM], DNA Pol III inh inactive[11.4 µM] and TSHR agonist inactive[11.4 µM].
Cn1ncc2c(Cl)ncnc21 was read as BRCT inh green inactive[15.4 µM], TsaE inh inactive, BRCT inh red inactive[15.4 µM], HEK293 cAMP ctrl inactive[11.4 µM], DNA Pol III inh inactive[11.4 µM] and TSHR agonist inactive[11.4 µM].
Screening CCC(COC(=O)Nc1cccc(C)c1)NC(=O)OCC(C)C (configuration not stated) returned BRCT inh green inactive, TsaE inh inactive, BRCT inh red inactive, HEK293 cAMP ctrl inconclusive, DNA Pol III inh inactive and TSHR agonist inconclusive.
`CCN(CC)C(=O)c1sc2nc(-c3ccc(OC)cc3)cn2c1C` gave BRCT inh green inactive, TsaE inh inactive, BRCT inh red inactive, HEK293 cAMP ctrl 15.8µM, DNA Pol III inh inactive and TSHR agonist inconclusive.
For Cc1ccc(OCC(O)Cn2c(=N)n(CCN3CCOCC3)c3ccccc32)cc1 (configuration not stated) the results were BRCT inh green inactive, TsaE inh inactive, BRCT inh red inactive, HEK293 cAMP ctrl 20µM, DNA Pol III inh inactive and TSHR agonist inconclusive.
CS(=O)(=O)Nc1cccc(-c2cncnc2NCc2cccnc2)c1 was read as BRCT inh green inactive, TsaE inh inactive, BRCT inh red inactive, HEK293 cAMP ctrl inconclusive, DNA Pol III inh inactive and TSHR agonist inconclusive.
For Cc1cc(C)c2[nH]c(=O)c(CN(Cc3ccco3)C(=O)C3CCCO3)cc2c1 (configuration not stated) the results were BRCT inh green inactive, TsaE inh inactive, BRCT inh red inactive, HEK293 cAMP ctrl inactive, DNA Pol III inh inactive and TSHR agonist inactive.
CCN1CCCC1CNC(=O)c1ccc(-n2c(=O)c(=O)[nH]c3ccccc32)cc1 (configuration not stated) was read as BRCT inh green inactive, BRCT inh red inactive, HEK293 cAMP ctrl inconclusive and TSHR agonist inconclusive.
Screening O=C(c1cccc(F)c1)N1CCC[C@@]2(CCN(C(c3ccccc3)c3ccccc3)C2)C1 returned BRCT inh green inactive, TsaE inh inactive, BRCT inh red inactive, HEK293 cAMP ctrl inconclusive, DNA Pol III inh inactive and TSHR agonist inconclusive.
`N#Cc1c(SCC(N)=O)nc(-c2ccccc2)c2c1CCCC2` gave BRCT inh green inactive, TsaE inh inactive, BRCT inh red inactive, HEK293 cAMP ctrl 20µM, DNA Pol III inh inactive and TSHR agonist inconclusive.
Screening CC1CN(c2oc(-c3ccco3)nc2S(=O)(=O)c2ccccc2)CC(C)O1 (configuration not stated) returned BRCT inh green inactive, TsaE inh inactive, BRCT inh red inactive, HEK293 cAMP ctrl inactive, DNA Pol III inh inactive and TSHR agonist 25µM.
COc1ccc(NC(=O)c2oc3ccccc3c2NC(=O)COc2ccccc2OC)c(OC)c1 was read as BRCT inh green inactive, TsaE inh inactive, BRCT inh red inactive, HEK293 cAMP ctrl inactive, DNA Pol III inh inactive and TSHR agonist inactive[11.4 µM].
For CN(C)c1ccc(N=NS(=O)(=O)O)cc1 the results were BRCT inh green inactive, TsaE inh inactive, BRCT inh red inactive, HEK293 cAMP ctrl 10µM, DNA Pol III inh inactive and TSHR agonist inconclusive.
`COc1cc(C2NC(=O)NC(c3ccccc3)=C2C(C)=O)ccc1OCC(=O)O` (configuration not stated) gave BRCT inh green inactive, TsaE inh inactive, BRCT inh red inactive, HEK293 cAMP ctrl 32µM, DNA Pol III inh inactive and TSHR agonist inconclusive.
C=C[C@]1(C)CC(=O)[C@@]2(O)[C@@]3(C)C(O)CCC(C)(C)C3C(O)C(OC(C)=O)[C@@]2(C)O1 (some centres not stated) was read as BRCT inh green inactive[3.08 µM] and BRCT inh red inactive.
Screening Nc1nc(N)nc(CCCc2nc(N)nc(N)n2)n1 returned BRCT inh green inactive[15.4 µM], TsaE inh inactive, BRCT inh red inactive[15.4 µM], HEK293 cAMP ctrl inactive[11.4 µM], DNA Pol III inh inactive[11.4 µM] and TSHR agonist inactive[11.4 µM].
Screening CCOCC(=O)Nc1c(C(=O)Nc2ccccc2OC)oc2ccccc12 returned BRCT inh green inactive, TsaE inh inactive, BRCT inh red inactive, HEK293 cAMP ctrl 25.1µM, DNA Pol III inh inactive and TSHR agonist inconclusive.
For COc1cc(C2N(c3ccccc3)CCN2c2ccccc2)cc(OC)c1OC the results were BRCT inh green inactive, TsaE inh inactive, BRCT inh red inactive, HEK293 cAMP ctrl inactive, DNA Pol III inh inactive and TSHR agonist 3.16µM.
`CCCCn1c(SCc2ccc(Cl)cc2)nc2c1c(=O)[nH]c(=O)n2C` gave BRCT inh green inactive, TsaE inh inactive, BRCT inh red inactive, HEK293 cAMP ctrl inconclusive, DNA Pol III inh inactive and TSHR agonist inconclusive.
Screening C=CCOC(=O)C(C(=O)CC)C(NC(=O)OC)c1ccc(F)cc1 (configuration not stated) returned BRCT inh green inactive[15.4 µM], BRCT inh red inactive[15.4 µM], HEK293 cAMP ctrl inactive[11.4 µM] and TSHR agonist inactive[11.4 µM].

Source: PubChem
